The record followed here is PubChem BioAssay (Tox21).

Results filed as inconclusive are left out. Unmarked numbers belong to inactive results. Activity calls are given as the source filed them. Calls come from the whole dose curve; as a rule, active = well fitted curve in the direction sought with a large enough effect in the repeat runs; inconclusive = weak or mixed curves; inactive = no such curve, though single readings can be large; an effect the other way counts as inactive or inconclusive.

For assay [1], the target named is Cytochrome P450 2D6 (Homo sapiens) (UniProt P10635). The assay is described as follows: Cytochrome P450 Family 2 Subfamily D Member 6 (CYP2D6) small molecule antagonists: luciferase reporter qHTS assay (AID 1671196). Note: nearly all actives have a fitted effect of over 50% in size. Note: potency is the fitted concentration of half-maximal effect. A digest of the protocol:
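Test chemicals meet CYP2D6 plus proluciferin substrate (10 min, RT); NADPH regenerating solution then drives turnover for 1 h. Detection reagent halts the reaction; luminescence measured after 20 min.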
For orientation: Reporter assays use an easily measured gene product as a stand-in for the process of interest.

The target in assay [2] is Cytochrome P450 2C19 (Homo sapiens) (UniProt P33261). Nature of the assay: Cytochrome P450 Family 2 Subfamily C Member 19 (CYP2C19) small molecule antagonists: luciferase reporter qHTS assay (AID 1671197). Note: nearly all actives have a fitted effect of over 65% in size. Note: potency is the fitted concentration of half-maximal effect. The procedure, abridged:
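First, compounds are pinned into enzyme-substrate mix and held 10 min at room temperature. Second, NADPH regeneration solution is added and plates incubate 1 h at 37C. Third, detection reagent is added and luminescence read after 20 min.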

Assay [3] has as its target Cytochrome P450 1A2 (Homo sapiens) (UniProt P05177). The assay is described as follows: Cytochrome P450 Family 1 Subfamily A Member 2 (CYP1A2) small molecule antagonists: luciferase reporter qHTS assay (AID 1671199). Note: nearly all actives have a fitted effect of over 50% in size. Note: potency is the fitted concentration of half-maximal effect. A digest of the protocol:
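Steps: enzyme-substrate mix dispensed; test compounds and furafylline control pinned in; 10 min room temperature; NADPH regeneration solution added, 1 h; reaction stopped with luciferin detection reagent; luminescence read after 20 min.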

Assay [4] concerns the target Voltage-gated inwardly rectifying potassium channel KCNH2 (Homo sapiens) (UniProt Q12809). Nature of the assay: Human Ether-a-go-go-Related Gene (hERG) channel small molecule antagonists: fluorescence cell-based qHTS assay (AID 1671200).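 Note: hERG-expressing U2OS cells given a thallium stimulus after FluxOR II dye loading; series mostly up to about 77 µM; nearly all actives have a fitted effect of over 50% in size.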 The procedure, abridged: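 hERG-U2OS cells plated overnight at 37 C, loaded with FluxOR II dye 1 h at RT in dark; after 10 min, thallium stimulus added. Fluorescence (480/540 nm) read kinetically for 2 min at 1 s intervals.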
(In general: The hERG channel carries a current that helps repolarise heart muscle cells.)

The target in assay [5] is Cytochrome P450 3A4 (Homo sapiens) (UniProt P08684). Nature of the assay: Cytochrome P450 Family 3 Subfamily A Member 4 (CYP3A4) small molecule antagonists: luciferase reporter qHTS assay (AID 1671201). Note: nearly all actives have a fitted effect of over 50% in size. Note: potency is the fitted concentration of half-maximal effect. The procedure, abridged:
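P450-Glo CYP3A4 luminescent assay: compounds preincubated 10 min at room temperature with enzyme and proluciferin substrate, NADPH regeneration added, 1 h room-temperature reaction, stopped with luciferin detection reagent; luminescence read after 20 min. Ketoconazole positive control.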

Assay [6] deals with Cytochrome P450 2C9 (Homo sapiens) (UniProt P11712). Nature of the assay: Cytochrome P450 Family 2 Subfamily C Member 9 (CYP2C9) small molecule antagonists: luciferase reporter qHTS assay (AID 1671198). Note: nearly all actives have a fitted effect of over 50% in size. Note: potency is the fitted concentration of half-maximal effect. The procedure, abridged: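 P450-Glo proluciferin substrate with CYP2C9 enzyme; 10 min RT preincubation, then NADPH regeneration 1 h at 37C; luciferin detection reagent 20 min RT, luminescence in relative luminescence units.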
Cytochrome P450 2C9 (Homo sapiens), sequence (P11712 whole entry, looked up): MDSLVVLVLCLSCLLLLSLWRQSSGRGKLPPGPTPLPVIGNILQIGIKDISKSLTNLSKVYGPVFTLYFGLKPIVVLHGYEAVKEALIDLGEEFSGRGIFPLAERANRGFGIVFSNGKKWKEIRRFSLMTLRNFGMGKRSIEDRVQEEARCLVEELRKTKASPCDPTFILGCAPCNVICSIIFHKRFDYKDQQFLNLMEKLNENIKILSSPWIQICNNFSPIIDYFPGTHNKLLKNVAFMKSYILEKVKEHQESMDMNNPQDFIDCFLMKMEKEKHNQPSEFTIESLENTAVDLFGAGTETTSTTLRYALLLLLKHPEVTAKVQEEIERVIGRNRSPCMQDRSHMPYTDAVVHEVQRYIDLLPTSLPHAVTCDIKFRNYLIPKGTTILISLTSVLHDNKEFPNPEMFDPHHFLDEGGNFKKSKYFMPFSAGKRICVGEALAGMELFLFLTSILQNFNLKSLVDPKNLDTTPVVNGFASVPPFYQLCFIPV

Cytochrome P450 2D6 (Homo sapiens), sequence (P10635 whole entry, looked up): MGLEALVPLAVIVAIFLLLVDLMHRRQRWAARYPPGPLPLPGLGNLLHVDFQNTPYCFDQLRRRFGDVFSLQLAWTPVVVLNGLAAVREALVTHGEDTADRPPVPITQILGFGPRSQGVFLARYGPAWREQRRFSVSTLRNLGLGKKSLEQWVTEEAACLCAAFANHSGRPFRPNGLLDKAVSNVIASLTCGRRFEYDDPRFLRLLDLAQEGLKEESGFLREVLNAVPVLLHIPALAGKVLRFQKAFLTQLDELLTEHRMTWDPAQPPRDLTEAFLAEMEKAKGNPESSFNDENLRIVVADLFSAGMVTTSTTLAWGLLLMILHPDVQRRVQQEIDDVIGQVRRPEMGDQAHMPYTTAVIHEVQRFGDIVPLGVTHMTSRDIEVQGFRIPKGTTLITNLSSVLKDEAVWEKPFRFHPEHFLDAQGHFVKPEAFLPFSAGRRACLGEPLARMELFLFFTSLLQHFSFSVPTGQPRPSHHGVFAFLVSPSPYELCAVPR
Cytochrome P450 2C19 (Homo sapiens), sequence (P33261 whole entry, looked up): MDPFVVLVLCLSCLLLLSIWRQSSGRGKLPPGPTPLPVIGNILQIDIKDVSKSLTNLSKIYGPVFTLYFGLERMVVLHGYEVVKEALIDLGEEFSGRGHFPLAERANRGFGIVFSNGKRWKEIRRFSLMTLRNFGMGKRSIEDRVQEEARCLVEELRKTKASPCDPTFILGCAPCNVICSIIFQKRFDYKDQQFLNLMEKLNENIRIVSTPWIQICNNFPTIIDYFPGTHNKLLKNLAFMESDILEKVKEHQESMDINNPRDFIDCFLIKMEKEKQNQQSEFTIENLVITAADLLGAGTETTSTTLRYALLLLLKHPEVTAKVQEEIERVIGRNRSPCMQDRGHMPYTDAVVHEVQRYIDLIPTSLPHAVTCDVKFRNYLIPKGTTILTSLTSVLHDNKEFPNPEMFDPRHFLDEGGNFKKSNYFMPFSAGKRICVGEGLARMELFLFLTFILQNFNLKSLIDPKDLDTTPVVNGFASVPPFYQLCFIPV
Cytochrome P450 1A2 (Homo sapiens), sequence (P05177 whole entry, looked up): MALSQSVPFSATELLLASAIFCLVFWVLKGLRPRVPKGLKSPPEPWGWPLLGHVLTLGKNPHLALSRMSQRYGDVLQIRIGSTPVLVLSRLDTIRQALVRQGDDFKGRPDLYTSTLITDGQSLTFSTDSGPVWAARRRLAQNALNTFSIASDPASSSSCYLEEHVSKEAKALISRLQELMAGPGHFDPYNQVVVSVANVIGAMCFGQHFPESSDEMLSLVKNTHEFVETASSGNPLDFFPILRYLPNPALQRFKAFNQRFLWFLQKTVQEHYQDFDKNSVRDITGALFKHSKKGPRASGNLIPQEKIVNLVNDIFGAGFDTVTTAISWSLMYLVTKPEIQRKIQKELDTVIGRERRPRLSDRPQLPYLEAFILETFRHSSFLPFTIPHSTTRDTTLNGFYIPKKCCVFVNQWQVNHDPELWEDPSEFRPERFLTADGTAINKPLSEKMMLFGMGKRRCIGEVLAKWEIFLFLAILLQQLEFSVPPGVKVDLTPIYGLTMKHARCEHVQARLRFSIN
Voltage-gated inwardly rectifying potassium channel KCNH2 (Homo sapiens), sequence (Q12809 whole entry, looked up): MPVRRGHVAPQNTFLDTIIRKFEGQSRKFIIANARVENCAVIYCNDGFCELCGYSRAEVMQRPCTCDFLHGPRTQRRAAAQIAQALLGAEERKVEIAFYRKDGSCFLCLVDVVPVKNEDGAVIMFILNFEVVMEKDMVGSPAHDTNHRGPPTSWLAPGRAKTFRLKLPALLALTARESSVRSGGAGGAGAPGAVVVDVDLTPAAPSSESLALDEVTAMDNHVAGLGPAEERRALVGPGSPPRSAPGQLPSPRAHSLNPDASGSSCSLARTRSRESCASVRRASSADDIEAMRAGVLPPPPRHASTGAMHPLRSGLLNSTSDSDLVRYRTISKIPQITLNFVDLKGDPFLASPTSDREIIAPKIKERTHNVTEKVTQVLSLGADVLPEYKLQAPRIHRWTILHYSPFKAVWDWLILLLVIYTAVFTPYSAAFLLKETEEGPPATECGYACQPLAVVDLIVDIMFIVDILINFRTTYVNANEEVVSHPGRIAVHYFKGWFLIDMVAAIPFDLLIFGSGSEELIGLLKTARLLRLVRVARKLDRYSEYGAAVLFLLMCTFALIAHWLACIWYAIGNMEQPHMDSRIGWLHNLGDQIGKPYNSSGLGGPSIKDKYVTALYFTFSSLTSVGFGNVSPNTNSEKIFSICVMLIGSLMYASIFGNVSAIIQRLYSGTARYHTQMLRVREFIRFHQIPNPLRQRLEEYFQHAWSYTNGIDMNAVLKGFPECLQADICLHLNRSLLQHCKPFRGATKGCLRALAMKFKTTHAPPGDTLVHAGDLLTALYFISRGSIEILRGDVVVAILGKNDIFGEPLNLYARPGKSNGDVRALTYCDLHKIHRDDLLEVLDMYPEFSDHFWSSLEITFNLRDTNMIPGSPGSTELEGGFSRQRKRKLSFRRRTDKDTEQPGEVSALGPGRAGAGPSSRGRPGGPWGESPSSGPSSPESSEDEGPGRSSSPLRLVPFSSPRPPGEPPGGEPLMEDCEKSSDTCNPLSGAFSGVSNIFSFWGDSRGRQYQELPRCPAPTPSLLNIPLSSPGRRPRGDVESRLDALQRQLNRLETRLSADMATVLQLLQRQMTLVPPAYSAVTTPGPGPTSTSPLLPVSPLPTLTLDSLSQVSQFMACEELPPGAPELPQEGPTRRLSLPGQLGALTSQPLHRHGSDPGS
Cytochrome P450 3A4 (Homo sapiens), sequence (P08684 whole entry, looked up): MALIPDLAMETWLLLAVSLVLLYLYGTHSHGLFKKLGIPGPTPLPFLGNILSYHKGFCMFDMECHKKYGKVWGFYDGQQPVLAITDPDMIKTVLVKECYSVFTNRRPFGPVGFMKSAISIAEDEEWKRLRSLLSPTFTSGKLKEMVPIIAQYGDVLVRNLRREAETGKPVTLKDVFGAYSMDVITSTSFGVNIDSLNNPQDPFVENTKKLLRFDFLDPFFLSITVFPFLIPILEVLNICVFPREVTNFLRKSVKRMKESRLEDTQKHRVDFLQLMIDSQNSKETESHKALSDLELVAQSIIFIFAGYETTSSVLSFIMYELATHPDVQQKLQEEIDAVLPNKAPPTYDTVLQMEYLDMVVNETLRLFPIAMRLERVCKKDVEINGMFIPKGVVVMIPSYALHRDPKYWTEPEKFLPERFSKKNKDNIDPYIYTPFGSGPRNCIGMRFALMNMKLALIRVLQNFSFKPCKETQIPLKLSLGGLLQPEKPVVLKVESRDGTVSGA

Regarding `Sc1nc(S)nc(S)n1`, the Potency entry in assay [1], in assay [2], in assay [3] and in assay [4] was “inactive” in each case.
For `C[C@]12CCC(=O)C=C1[C@@H]1C[C@@H]1[C@H]1[C@@H]3[C@@H]4C[C@@H]4[C@@]4(CCC(=O)O4)[C@@]3(C)CC[C@@H]12`, the Potency result in assay [1], in assay [3], in assay [4] and in assay [5] was “inactive” each time. Moreover, the Potency in assay [2] was 0.871 µM (active).
Take `Cc1c(N=C=O)cccc1N=C=O`: the Potency entry in assay [1] and in assay [4] was “inactive” each time. The Potency in assay [2] was 72.4 µM (active).
Consider `CCC(=O)O[C@]1(C(=O)COC)[C@@H](C)C[C@H]2[C@@H]3CCC4=CC(=O)C=C[C@]4(C)C3(F)[C@@H](O)C[C@@]21C` (some centres not stated), for which the Potency in assay [1] was 15.5 µM (active). The Potency entry in assay [2], in assay [3] and in assay [4] was “inactive” in each case.
`C(/C=C/C=C/Nc1ccccc1)=Nc1ccccc1`: the Potency in assay [1] is 71 µM (active). Besides, the Potency result in assay [2] and in assay [4] was “inactive” throughout.
Turning to `CC(=O)Oc1cccc2c1C(=O)c1c(OC(C)=O)cc(C(=O)O)cc1C2=O`, the Potency result in assay [1], in assay [2], in assay [3], in assay [4] and in assay [5] was “inactive” throughout.
With `O=C(O)COCC(=O)O`, the Potency result in assay [1], in assay [2], in assay [4] and in assay [5] was “inactive” in each case.
Turning to `CC(C)C[C@H](NC(=O)[C@H](Cc1ccccc1)NC(=O)c1cnccn1)B(O)O`, the Potency entry in assay [1] and in assay [4] was “inactive” each time. Moreover, the Potency in assay [2] was 34.7 µM (active); in assay [3], 24.5 µM (active).
For the molecule `CC(C)Cc1nccs1`, the Potency in assay [1] is 12.9 µM (active); in assay [2], 40.7 µM (active). Moreover, the Potency entry in assay [4] and in assay [5] was “inactive” each time.
Take `CCCCCCCCCCCC(=O)OCC`: the Potency entry in assay [1], in assay [2], in assay [4] and in assay [5] was “inactive” each time.
For `CCC[Si](OC)(OC)OC`, the Potency entry in assay [1], in assay [4] and in assay [5] was “inactive” in each case. Further, in assay [2], the Potency is 71 µM (active).
With `O=C(O)c1cccnc1Nc1cccc(C(F)(F)F)c1`, the Potency entry in assay [1], in assay [2] and in assay [4] was “inactive” each time.
As to `O=C(O)c1ccccc1-n1cc(C(=O)O)c(=O)c2cc(Nc3c(F)cc(F)cc3Cl)c(Cl)cc21`, the Potency result in assay [1], in assay [2], in assay [3], in assay [4] and in assay [5] was “inactive” throughout.
Take `O=C(c1ccc(Cl)cc1)c1ccc(Cl)cc1`: the Potency result in assay [1], in assay [4] and in assay [5] was “inactive” each time. Further, the Potency in assay [2] is 1 µM (active).
With `CC(C)CCCCCCCOC(=O)c1ccc(C(=O)OCCCCCCCC(C)C)c(C(=O)OCCCCCCCC(C)C)c1`, the Potency entry in assay [1], in assay [2] and in assay [4] was “inactive” in each case.
For the molecule `Cc1ccc(S(=O)(=O)NC(=O)NC2CCCC2)cc1`, the Potency entry in assay [1], in assay [2], in assay [4] and in assay [5] was “inactive” throughout.
Take `CCc1cnc(C(=O)O)c(C(=O)O)c1`: the Potency entry in assay [1], in assay [2], in assay [3], in assay [4] and in assay [5] was “inactive” in each case.
With `O=c1[nH][nH]c2ccccc12`, the Potency result in assay [1] and in assay [4] was “inactive” each time. The Potency is 81.2 µM (active) in assay [2] and 32.3 µM (active) in assay [5].
With `CCC(C)CCCC(C)(C)O` (configuration not stated), the Potency entry in assay [1], in assay [2], in assay [4] and in assay [5] was “inactive” in each case.
On to `Nc1nc(Cl)nc2c1ncn2[C@H]1C[C@H](O)[C@@H](CO)O1`, for which the Potency result in assay [1], in assay [2], in assay [4] and in assay [5] was “inactive” in each case. Also, the Potency in assay [3] is 28.1 µM (active).
Regarding `C[C@@H](O)[C@H]1C(=O)N2C(C(=O)O)=C(S[C@@H]3CN[C@H](CNS(N)(=O)=O)C3)[C@H](C)[C@H]12`, the Potency entry in assay [1] was “inactive”. The Potency was 9.77 µM (active) in assay [2], 15.5 µM (active) in assay [6] and 3.89 µM (active) in assay [5].
With `O=C1c2ccccc2C(=O)C1c1ccc2ccccc2n1`, the Potency result in assay [1] and in assay [4] was “inactive” throughout. For the same molecule, the Potency in assay [2] was 3.14 µM (active); in assay [3] it was 2.22 µM (active).
For `Clc1ccccc1-c1nc(-c2ccncc2)no1`, the Potency in assay [1] is 13.8 µM (active); in assay [2], 0.977 µM (active); in assay [3] it was 0.512 µM (active). For the same molecule, the Potency entry in assay [4] was “inactive”.
In the same order, the values of `CC(=O)Nc1ccn(C2COC(COC(=O)c3ccccc3)O2)c(=O)n1` (configuration not stated) are “inactive”, “inactive”, 24.5 µM (active) and “inactive”.
On to `CC(CN=Cc1ccccc1O)N=Cc1ccccc1O` (configuration not stated), for which the Potency was 35.6 µM (active) in assay [1] and 20 µM (active) in assay [3]. The Potency entry in assay [2], in assay [4] and in assay [5] was “inactive” in each case.
Take `CNc1ccccc1`: the Potency entry in assay [1], in assay [3], in assay [4] and in assay [5] was “inactive” in each case. Also, in assay [2], the Potency was 31.7 µM (active).
Turning to `COC(=O)C(C)(C)C`, the Potency entry in assay [1], in assay [4] and in assay [5] was “inactive” in each case. Also, the Potency is 32.2 µM (active) in assay [2] and 40.5 µM (active) in assay [3].
For `CC(C)=CCC[C@H](C)CCO`, the Potency result in assay [1] and in assay [4] was “inactive” in each case. In addition, the Potency in assay [2] is 71 µM (active).
Consider `CCCc1nc(C)c2c(=O)[nH]c(-c3cc(S(=O)(=O)N4CCN(CC)CC4)ccc3OCC)nn12`, for which the Potency entry in assay [1], in assay [2], in assay [3] and in assay [4] was “inactive” throughout.
As for `CC/C=C\CCO`, the Potency result in assay [1], in assay [2], in assay [3], in assay [4] and in assay [5] was “inactive” throughout.
Take `CC(=O)S[C@H](C(=O)N[C@H]1Cc2ccccc2[C@H]2CCC[C@@H](C(=O)O)N2C1=O)C(C)C`: the Potency result in assay [1], in assay [2], in assay [3], in assay [4] and in assay [5] was “inactive” in each case.
Consider `Cc1c(Cl)cccc1Nc1ccccc1C(=O)O`, for which the Potency result in assay [1], in assay [2], in assay [4] and in assay [5] was “inactive” throughout. For the same molecule, the Potency in assay [6] was 17.4 µM (active).
As for `Nc1cccc2c(=O)[nH][nH]c(=O)c12`, in assay [1], the Potency is 5.05 µM (active). In addition, the Potency entry in assay [2], in assay [6] and in assay [5] was “inactive” throughout.
Turning to `CS(C)=O`, the Potency entry in assay [1], in assay [2], in assay [4] and in assay [5] was “inactive” throughout.
